From ChEMBL document CHEMBL3988442, “University of Dundee, Small-Polar-MMV Screening Library” (2021)
About 960 (1.5%) of roughly 66,000 compounds showed an effect of 50% or more. The entries come from a sample that favours strong results as a whole.

Tested on: Trypanosoma brucei
Assay: Trypanosoma brucei 72 hour study
Format: functional, organism-based
Parameters: scale not given: in the data most compounds retested in dose-response had high values

SMILES: CCCN1C(=O)[C@H]2CC[C@@H]1CN(S(=O)(=O)c1cccc(Cl)c1)C2
- Percent Effect (30.3 µM, […]): -12.81%

SMILES: Cc1cccc(CN2CCc3onc(CO)c3C2)n1.O=C(O)C(F)(F)F
- Percent Effect (30.3 µM, […]): -52.13%

SMILES: O=C(O)C(F)(F)F.O=C(O)C(F)(F)F.c1cncc(OCc2noc3c2CN(Cc2ccsc2)CC3)c1
- Percent Effect (30 µM, 30.03 µM): -15.24%

SMILES: O=C(Nc1ccc(Cl)cc1)c1nn(C2CCS(=O)(=O)C2)c2c1CCCC2 (stereo not given)
- Percent Effect (30 µM, 30.03 µM): -43.99%

SMILES: O=C(Nc1cccc(Cl)c1)c1nn(C2CCS(=O)(=O)C2)c2c1CCCC2 (stereo not given)
- Percent Effect (30 µM, 30.03 µM): 73.39%

SMILES: O=C(Nc1ccccc1)c1nn(C2CCS(=O)(=O)C2)c2c1CCCC2 (stereo not given)
- Percent Effect (30 µM, 30.03 µM): 23.09%

SMILES: Cc1[nH]c2ccc(CNc3cc(C#N)ccn3)cc2c1C
- Percent Effect (30 µM, 30.03 µM): 39.43%

SMILES: COCC(C)NCc1ccc2[nH]c(C)c(C)c2c1 (stereo not given)
- Percent Effect (30 µM, 30.03 µM): 2.897%

SMILES: Cc1[nH]c2ccc(CNc3cc(C(N)=O)ccn3)cc2c1C
- Percent Effect (30 µM, 30.03 µM): 60.58%

SMILES: Cc1[nH]c2ccc(CNc3cc(C(=O)NC(C)C)ccn3)cc2c1C
- Percent Effect (30 µM, 30.03 µM): 50.33%

SMILES: COC(=O)C(C)NCc1ccc2[nH]c(C)c(C)c2c1 (stereo not given)
- Percent Effect (30 µM, 30.03 µM): -35.15%

SMILES: CSCC(C)NCc1ccc2[nH]c(C)c(C)c2c1 (stereo not given)
- Percent Effect (30 µM, 30.03 µM): -11.75%

SMILES: NC[C@H]1CC[C@H](C(NC(=O)CC2CCCCC2)c2ccccn2)CC1 (stereo not given in full)
- Percent Effect (30.3 µM, […]): -8.457%

SMILES: COc1cnc(C2(O)CCN(C(=O)c3ccccn3)CC2)c(OC)n1
- Percent Effect (30.3 µM, […]): -9.61%

SMILES: COc1c(CNCCNC(=O)c2cccc(C)c2)c(C)nn1C.Cl
- Percent Effect (30.3 µM, […]): 0.1013%

SMILES: O=C(NCC1CC1)[C@H]1C[C@@H]2CN(C(=O)NCc3ccccc3)C[C@H]1O2
- Percent Effect (30 µM, 30.03 µM): 46.62%

SMILES: COc1cccc(-c2n[nH]cc2CNC2CCN(C(C)C)CC2)c1.Cl
- Percent Effect (30 µM, 30.03 µM): -15.13%

SMILES: CC(C)c1nn(C)c(Cl)c1CNC1CCOc2ccccc21.Cl (stereo not given)
- Percent Effect (30 µM, 30.03 µM): 55.88%

SMILES: CC(C)c1nn(C)c(N(C)C)c1CNC1CCOc2ccccc21 (stereo not given)
- Percent Effect (30 µM, 30.03 µM): -51.78%

SMILES: COc1c(CNC2CCOc3ccccc32)c(C(C)C)nn1C (stereo not given)
- Percent Effect (30 µM, 30.03 µM): 25.19%

SMILES: CN1CC(=O)N(c2cccc(F)c2)CC12CCN(CC1CCOCC1)C2.O=C(O)C(F)(F)F.O=C(O)C(F)(F)F (stereo not given)
- Percent Effect (30 µM, 30.03 µM): 9.991%

SMILES: COc1ccc(C2=Nn3c(CN)nnc3-c3ccccc3C2)cc1
- Percent Effect (30 µM, 30.03 µM): 2.28%

SMILES: COc1ncccc1C(=O)N1CCCC(n2ccnc2C)C1 (stereo not given)
- Percent Effect (30.3 µM, […]): -7.34%

SMILES: CC(C)C(=O)NC1CCN(Cc2cccc3c2OCCO3)CC1
- Percent Effect (30 µM, 30.03 µM): -15.03%

SMILES: Cc1ccoc1C(=O)NC1CCN(Cc2ccccc2C#N)CC1
- Percent Effect (10 µM): 15.78%
- Percent Effect (30.3 µM, […]): -0.9403%

SMILES: Cc1ccc(C(=O)NC2CCN(Cc3cccc4c3OCCO4)CC2)s1
- Percent Effect (10 µM): -2.683%
- Percent Effect (30.3 µM, […]): 68.24%

SMILES: Cc1ccoc1C(=O)NC1CCN(Cc2ccccc2F)CC1
- Percent Effect (10 µM): -23.23%
- Percent Effect (30.3 µM, […]): 4.829%

SMILES: Cc1ccoc1C(=O)NC1CCN(Cc2cccc3ccccc23)CC1
- Percent Effect (10 µM): -9.27%
- Percent Effect (30.3 µM, […]): 57.41%

SMILES: O=C(NC1CCN(Cc2cccc3c2OCCO3)CC1)c1cccs1
- Percent Effect (10 µM): 10.83%
- Percent Effect (30.3 µM, […]): 7.019%

SMILES: O=C(O)C(F)(F)F.O=C(c1ccc(F)cc1)N1CCC2(CCN(Cc3ccccn3)C2=O)C1 (stereo not given)
- Percent Effect (30 µM, 30.03 µM): -50.24%

SMILES: Cc1csc2ncc(-c3ccnc(N4CCC[C@H](C(N)=O)C4)n3)c(=O)n12
- Percent Effect (30.3 µM, […]): -8.345%

SMILES: CCN(CC)Cc1cn2c(n1)CN(C1CCOC1)CC2.O=C(O)C(F)(F)F.O=C(O)C(F)(F)F (stereo not given)
- Percent Effect (30.3 µM, […]): -56.79%

SMILES: Cc1ccccc1C(N)c1ccncc1.Cl (stereo not given)
- Percent Effect (30.3 µM, […]): -1.36%

SMILES: CCOc1c(F)cccc1C(=O)N(CC)C(C)c1ccncc1 (stereo not given)
- Percent Effect (30.3 µM, […]): 3.975%

SMILES: CCOc1c(F)cccc1C(=O)N(CC)C(C)c1cccnc1 (stereo not given)
- Percent Effect (30.3 µM, […]): 6.068%

SMILES: CCOc1c(F)cccc1C(=O)N(c1cccnc1)C(C)C
- Percent Effect (30.3 µM, […]): 99.6%

SMILES: Cc1cc(C(=O)N2CCC3(CC2)C(=O)N(C)CCN3CC(C)C)c(C)o1.O=C(O)C(F)(F)F
- Percent Effect (30.3 µM, […]): 2.031%

SMILES: CCOC(=O)[C@]12CCCN(Cc3cccs3)C[C@H]1CN(C(C)C)C2.O=C(O)C(F)(F)F.O=C(O)C(F)(F)F
- Percent Effect (30.3 µM, […]): -11.59%

SMILES: Cc1cc(=O)n2nc(Oc3cccc(C(N)=O)c3)sc2n1
- Percent Effect (30 µM, 30.03 µM): -16.62%

SMILES: Cc1cc(=O)n2nc(Oc3cc(Cl)cc(Cl)c3)sc2n1
- Percent Effect (30 µM, 30.03 µM): -23.2%

SMILES: Cc1cc(=O)n2nc(Oc3ccc(Cl)c(C)c3)sc2n1
- Percent Effect (30 µM, 30.03 µM): -32.75%

SMILES: Cc1cc(=O)n2nc(Oc3ccc(C#N)cc3Cl)sc2n1
- Percent Effect (30 µM, 30.03 µM): 98.96%

SMILES: Cc1cc(=O)n2nc(Oc3ccc(F)c(F)c3)sc2n1
- Percent Effect (30 µM, 30.03 µM): -14.16%

SMILES: Cc1cc(=O)n2nc(Oc3cccc(I)c3)sc2n1
- Percent Effect (30 µM, 30.03 µM): 99.1%

SMILES: CN1CCCCCC1C(=O)N1CCN(c2ccccc2C#N)CC1 (stereo not given)
- Percent Effect (30 µM, 30.03 µM): 14.65%
